Assay in all cases: NCI-60 one-dose screen, 48 h (100 = growth as untreated, 0 = no growth, -100 = all killed)
Holding throughout (conditions): 10 µM unless noted

Assay [1] concerns DU-145 prostate.
In assay [2] the test system is K-562 leukemia.
Assay [3] deals with MALME-3M melanoma.
The subject of assay [4] is MDA-MB-231 breast.
For assay [5], the system named is RXF 393 renal.
In assay [6] the test system is SF-268 CNS.
Assay [7] concerns SF-295 CNS.
Assay [8] deals with SF-539 CNS.
The subject of assay [9] is UACC-257 melanoma.
In assay [10] the test system is M14 melanoma.
Assay [11] concerns HCT-15 colon.
Assay [12] deals with HT29 colon.
For assay [13], the system named is SNB-75 CNS.
For assay [14], the system named is SNB-19 CNS.
The test system of assay [15] is U251 CNS.
Assay [16] relates to PC-3 prostate.
For assay [17], the system named is SK-MEL-5 melanoma.
The subject of assay [18] is UACC-62 melanoma.
Assay [19] relates to LOX IMVI melanoma.
The subject of assay [20] is SK-MEL-28 melanoma.

This is part of a sample that, as a whole, favours compounds with a hit. Of some 83,000 tested, about 20% had one in any assay.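 Note: values are percent growth. 100 is the growth of untreated cells, values between 100 and 0 indicate rising inhibition; between -100 and 0 indicates cell death.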 Values without a mark were called inactive. Active and inactive are the calls of the source. The calls were made as follows: active = growth percent below 10; inactive = the rest.

Regarding `CCn1cc(-c2ccnc(NCCNS(=O)(=O)c3cccc4ccccc34)c2)c(-c2cccc(O)c2)n1`, the growth in assay [1] was 97.9%; in assay [2], 75.7%; in assay [3], 109%; in assay [4], 108%; in assay [5], 92.9%; in [6], 94.7%. Further, the growth was 101% in [7]; 104% in assay [8]; 109% in assay [9]; 103% in [10]; 96.7% in [11]; 92.9% in assay [12]. Moreover, the growth was 107% in [13]; 106% in assay [14]; 53% in assay [15]; 83.2% in assay [16]; 95.8% in assay [17]; 97.2% in [18]. In addition, the growth is 111% in assay [19] and 107% in [20].
For `COc1ccc2nc3c(cc2c1)C(=O)CC(C(F)(F)F)C3` (stereo not given), the growth is 4.31% (active) in [1]; 16.7% in assay [2]; 49.6% in [3]; 60% in assay [4]; -1.91% (active) in assay [5]; 57.4% in assay [6]. The growth is 45.3% in assay [7]; 22.6% in assay [8]; 82% in [9]; 8.65% (active) in assay [10]; 37.8% in assay [11]; 10.9% in assay [12]. The growth is 7.87% (active) in assay [13]; 50.3% in [14]; 84.7% in assay [15]; 33% in assay [16]; 31.4% in [17]; 39.8% in [18]. Further, the growth was 43.8% in assay [19] and 61.1% in assay [20].
On to `Cn1cc(-c2nnc(-c3ccccc3)s2)c2cc(Br)cnc21`, for which the growth is 92.6% in assay [1]; 70.7% in [2]; 69.9% in assay [3]; 39.3% in [4]; 102% in assay [5]; 91.7% in assay [6]. In addition, the growth is 95.5% in assay [7]; 78.9% in assay [8]; 100% in assay [9]; 101% in assay [10]; 77.6% in assay [11]; 95% in [12]. Besides, the growth in [13] was 29.9%; in assay [14], 87.9%; in assay [15], 92%; in [16], 84.9%; in assay [17] it was 74.1%; in assay [18] it was 69.5%. Also, the growth in assay [19] was 83.3%; in assay [20], 97.6%.

Values taken from PubChem BioAssay (NCI).
